# Most compounds without a hit are left out; they make up all but 19% or so of the library.
# TDP1 inh: qHTS Assay for Inhibitors of Tyrosyl-DNA Phosphodiesterase (TDP1). Potency, µM (titrated, usually from 130 µM), for inactives: at the top dose activity change, negative = inhibition, actives largely listed as inhibitors. Tyrosyl-DNA phosphodiesterase 1 (Homo sapiens), Q9NUW8. hit rate 0.28% among 350,000. recombinant TDP1, AlphaScreen DNA substrate cleavage; note: potency is the fitted concentration of half-maximal effect; % is set by controls: 0 for no effect and ±100 for the full control effect; nearly all actives have a fitted effect of over 40% in size
# Target sequence (Q9NUW8 whole entry, looked up): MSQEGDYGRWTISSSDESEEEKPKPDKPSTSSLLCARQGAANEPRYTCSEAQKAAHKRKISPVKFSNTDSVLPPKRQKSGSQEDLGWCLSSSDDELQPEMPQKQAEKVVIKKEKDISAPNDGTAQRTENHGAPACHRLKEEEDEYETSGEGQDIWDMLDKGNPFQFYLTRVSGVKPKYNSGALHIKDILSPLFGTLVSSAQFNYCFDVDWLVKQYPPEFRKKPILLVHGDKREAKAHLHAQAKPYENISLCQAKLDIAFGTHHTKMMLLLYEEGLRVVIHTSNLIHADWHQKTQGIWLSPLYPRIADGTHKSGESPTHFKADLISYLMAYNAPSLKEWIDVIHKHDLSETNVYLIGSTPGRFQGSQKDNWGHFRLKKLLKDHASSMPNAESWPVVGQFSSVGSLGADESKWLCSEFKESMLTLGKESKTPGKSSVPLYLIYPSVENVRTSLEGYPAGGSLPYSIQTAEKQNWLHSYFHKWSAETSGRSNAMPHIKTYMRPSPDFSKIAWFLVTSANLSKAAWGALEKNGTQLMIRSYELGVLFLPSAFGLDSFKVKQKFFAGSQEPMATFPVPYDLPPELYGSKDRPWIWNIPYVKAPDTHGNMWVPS
#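 Recombinant E. coli-expressed Tdp1 (1 nM) preincubated with compound 15 min at RT, then 5'-biotin/3'-phosphotyrosine-FITC DNA substrate (15 nM) added for 5 min. AlphaScreen beads (10 ug/ml) added, 10 min RT; tyrosine-FITC cleavage read as signal loss.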
# HepG2 tox: qHTS for Inhibitors of TGF-b: Cytotox Counterscreen. HepG2 CAGA-GFP viability, ATP luminescence, 18 h. Potency, µM (top dose mostly 46.1 µM), inactives show at the highest dose activity change, negative = cytotoxicity, hits mostly cytotoxic. hit rate 0.76% among 410,000; note: potency is the fitted concentration of half-maximal effect
#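 HepG2 CAGA-GFP cells (1000/well, DMEM with 1% FBS) received compound, then TGF-beta at 500 pg/mL final, and were incubated 18 hours at 37 degrees C. Viability was read by CellTiter-Glo luminescence. Media-only wells were set as complete cell-killing and DMSO as no toxicity.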
# TDP1 cell noCPT: qHTS for Inhibitors of human tyrosyl-DNA phosphodiesterase 1 (TDP1): qHTS in cells in absence of CPT. DT40 Tdp1-/- hTDP1 cells, no CPT, ATP luminescence, 48 h. Potency, µM (top dose mostly 46.2 µM), without a hit: at the highest dose activity change, negative = growth inhibition, actives largely listed as inhibitors. hit rate 15% among 420,000; note: potency is the fitted concentration of half-maximal effect; % is set by controls: 0 for no effect and ±100 for the full control effect; nearly all actives have a fitted effect of over 55% in size
#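 Compound effects on proliferation are scored in DT40 Tdp1-/-;hTDP1 cells in the absence of CPT. ATP levels (CellTiter-Glo luminescence) are recorded after a ≥48 hr, 37 °C incubation.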
# DT40 TDP1 CPT: qHTS for Inhibitors of human tyrosyl-DNA phosphodiesterase 1 (TDP1): qHTS in cells in presence of CPT | hit rate 12% among 420,000 | Potency, µM (highest dose often 46.2 µM), inactives show top-dose activity change, negative = growth inhibition, actives largely listed as inhibitors | AID 686979, 2013 | chicken DT40 Tdp1-/-;hTDP1 cells + 20 nM CPT, ATP luminescence, 48 h; note: potency is the fitted concentration of half-maximal effect; % is set by controls: 0 for no effect and ±100 for the full control effect; nearly all actives have a fitted effect of over 55% in size
#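 Cell growth measured by CellTiter-Glo luminescence after a minimum 48 h, 37 C compound exposure with 20 nM CPT in Tdp1-knockout DT40 cells stably expressing hTDP1, seeded 400/well; qHTS titration format.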
# IL-1B inflam inh: qHTS for Inhibitors of Inflammasome Signaling: IL-1-beta AlphaLISA Primary Screen | activity change, % at 57.5 µM | hit rate 4.7% among 360,000 | AID 743279, 2014 | THP-1 LPS/ATP IL-1B secretion, AlphaLISA, 16 h; active compounds read low; in the data active = activity change below about -50%; inconclusive = mostly about -30% to -49%; note: % is set by controls: 0 for no effect and ±100 for the full control effect
#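 THP-1 cells pretreated 1 hr with compounds (up to 57.5 uM final), then stimulated with LPS (250 ng/mL final) plus ATP (1.25 mM final); secreted IL-1B measured by AlphaLISA after 16 hr, decreased signal indicating inhibition.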
# TGFb inhibitor: qHTS for Inhibitors of TGF-b; Potency, µM (highest dose often 46.1 µM), for inactives: top-dose activity, negative = inhibition, actives largely listed as inhibitors; HepG2 CAGA-GFP TGF-b/SMAD3 reporter, GFP fluorescence, 18 h; TGF-beta stimulated, 500 pg/mL final; hit rate 1.2% among 410,000; AID 588855, 2011; note: potency is the fitted concentration of half-maximal effect; % is set by controls: 0 for no effect and ±100 for the full control effect; nearly all actives have a fitted effect of over 65% in size
#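 Inhibition was scored as loss of TGF-beta-induced (500 pg/mL final, 18 hours, 37 degrees C) GFP in HEPG2 cells carrying a CAGA-GFP reporter, in DMEM with 1% FBS. Well GFP was summed per cell; Activity was normalised to unstimulated and stimulated DMSO wells, then concentration-response fitting.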
# Starred values were filed as active, the others as inactive; i = inactive; ? = inconclusive; . = no result given; [ ] = remark or other dose. Unless noted, calls come from the whole dose curve; as a rule, active = well fitted curve in the direction sought with a large enough effect; inconclusive = small, poorly fitted or top-dose-only effect, or another doubt; inactive = no such curve, though single readings can be large; an effect the other way counts as inactive or inconclusive.
SMILES,TDP1 inh,HepG2 tox,TDP1 cell noCPT,DT40 TDP1 CPT,IL-1B inflam inh,TGFb inhibitor
CN(CC(=O)Nc1cccc(F)c1)C(=O)c1ccc(C2SCCS2)cc1,.,-12.5%,?,?,?,?
Cc1ccc(NC(=O)Cn2c(=O)c3cccn3c3ccccc32)c(C)c1,-1.4%,7.8%,1.8%,-5.7%,?,0.2%
COc1cccc(-c2nc(C(=O)NCCCN3CCOCC3)cc3c2[nH]c2ccccc23)c1,.,-45.1%,8.2µM*,9.2µM*,-64.1*,?
C/C=C/c1cccc(-c2nc(C(=O)NC3CCCC3)cc3c2[C@@H](CCO)N(S(=O)C(C)(C)C)C3)c1 (some centres undefined),.,-14.4%,18.4µM*,25.9µM*,-3.6,?
CC(=O)C1=C(S(=O)(=O)c2ccc(C)cc2)CS(=O)(=O)C1,0.0%,-78.8%,4.61µM*,3.66µM*,?,?
C=CCOc1c(Br)cc(CNc2ccc(NC(=O)C(C)C)c(OC)c2)cc1OCC,0.0%,2.3%,16.4µM*,20.6µM*,-16.2,-9.1%
COc1ccc(C(C)(C)C)cc1NC(=O)c1cncc(Br)c1,-1.9%,-5.4%,18.4µM*,?,-22.1,?
Cc1csc2nc(COc3ccccc3NC(=O)c3ccc(C(C)(C)C)cc3)cc(=O)n12,1.3%,1.5%,?,?,.,-0.3%
Cc1cc(N2CCCCC2)nc2ccc(NC(=O)CCC(=O)N3CCN(c4ccccc4)CC3)cc12,6.4%,-28.5%,20.6µM*,?,.,?
Cc1nn(C)c(C)c1CNC(=O)c1cnn2c1NC(c1ccccc1)CC2C(F)(F)F (centres undefined),8.6%,-16.5%,-20.7%,?,-4.3,-23.7%
c1ccc(-c2nnc(-c3ccccn3)s2)nc1,-6.2%,-5.9%,?,-23.3%,-10.0,-13.1%
O=C(NC1C/C=C\C(c2ccccc2)N(c2ccccc2)C(=O)C1)OCC1c2ccccc2-c2ccccc21 (centres undefined),0.3%[56.1 µM],-28.8%,0.164µM*,-82.1%,?,?
O=C(Nc1ccc2c(c1)OCCO2)C(c1ccccc1)n1c(=O)c(-c2cc3ccccc3[nH]2)nc2ccccc21 (centres undefined),.,.,?,?,17.5,.
O=C(NC(c1ccc(Cl)cc1)c1cc(Cl)c2cccnc2c1O)c1cccnc1 (centres undefined),5.4%,-11.1%,4.11µM*,5.17µM*,?,?
CCCCc1ccc(NC(=O)C(=O)NCCN2CCN(Cc3ccc([N+](=O)[O-])cc3)CC2)cc1,3.8%,1.8%,0.731µM*,3.26µM*,1.2,-9.0%
CC(Oc1ccc(Cl)cc1Cl)C(=O)OCC(=O)c1c(N)n(C)c(=O)n(C)c1=O (centres undefined),-2.7%[56.1 µM],-9.2%,-10.5%,-20.6%,17.4,?
COc1ccccc1C=Cc1ccnc2ccccc12,.,-27.8%,?,?,-93.1*,-3.9%
Cc1cccc(NC(=O)c2nc[nH]c2C(=O)NCCN(CCNC(=O)c2[nH]cnc2C(=O)Nc2cccc(C)c2)CCNC(=O)c2[nH]cnc2C(=O)Nc2cccc(C)c2)c1,0.4%,-1.1%,5.8µM*,6.51µM*,-22.8,19.2%
CCCOC(=O)NC1CCS(=O)(=O)C1 (centres undefined),5.0%,0.1%,-1.6%,3.7%,-9.3,8.3%
CCCCCCCNC(=O)C1(CC2CC(c3ccc(Cl)cc3)=NO2)CCNCC1 (centres undefined),.,17.8µM*,10.3µM*,8.2µM*,-84.1*,?
Cc1nn(C)cc1/C=C/C(=O)c1cccs1,-5.5%,-17.1%,-16.5%,32.1%,-19.3,0.6%
CC1/C(=N/O)CC(c2ccccc2)NC1c1ccccc1 (centres undefined),0.0%,0.0%,?,?,-4.0,-24.4%
Cc1cccc(NC(=S)N(CCCN2CCCC2)Cc2cccn2Cc2ccc(Cl)cc2)c1,4.6%,i,16.4µM*,?,-87.3*,?

# Compound activity as filed in PubChem BioAssay.
